Here are results for 45 sequences from the supplement of paper PMC3545927.

The target in the experiment is furin, P09958. The experiment in a line: furin cleavage Z-score vs untreated control; higher = more cleavage, active = 3.5 or more, inactive = 1 or less, 8 variable residues between constant flanks. In a few lines:
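Read counts from sequencing released DNA gave abundance for each bead-bound 8-mer peptide–cDNA fusion cut by purified furin over 7.5, 15 or 30 min. The cleavage Z-score compares log counts with furin-free reactions after lowess adjustment and median absolute deviation scaling.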

Some of the results follow. The true hit rate is not given.
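Also: purified furin at 1:10 enzyme:substrate in 50 mM HEPES pH 7.5.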

Chain of furin, P09958 (P09958 whole entry, the tested form may be a part): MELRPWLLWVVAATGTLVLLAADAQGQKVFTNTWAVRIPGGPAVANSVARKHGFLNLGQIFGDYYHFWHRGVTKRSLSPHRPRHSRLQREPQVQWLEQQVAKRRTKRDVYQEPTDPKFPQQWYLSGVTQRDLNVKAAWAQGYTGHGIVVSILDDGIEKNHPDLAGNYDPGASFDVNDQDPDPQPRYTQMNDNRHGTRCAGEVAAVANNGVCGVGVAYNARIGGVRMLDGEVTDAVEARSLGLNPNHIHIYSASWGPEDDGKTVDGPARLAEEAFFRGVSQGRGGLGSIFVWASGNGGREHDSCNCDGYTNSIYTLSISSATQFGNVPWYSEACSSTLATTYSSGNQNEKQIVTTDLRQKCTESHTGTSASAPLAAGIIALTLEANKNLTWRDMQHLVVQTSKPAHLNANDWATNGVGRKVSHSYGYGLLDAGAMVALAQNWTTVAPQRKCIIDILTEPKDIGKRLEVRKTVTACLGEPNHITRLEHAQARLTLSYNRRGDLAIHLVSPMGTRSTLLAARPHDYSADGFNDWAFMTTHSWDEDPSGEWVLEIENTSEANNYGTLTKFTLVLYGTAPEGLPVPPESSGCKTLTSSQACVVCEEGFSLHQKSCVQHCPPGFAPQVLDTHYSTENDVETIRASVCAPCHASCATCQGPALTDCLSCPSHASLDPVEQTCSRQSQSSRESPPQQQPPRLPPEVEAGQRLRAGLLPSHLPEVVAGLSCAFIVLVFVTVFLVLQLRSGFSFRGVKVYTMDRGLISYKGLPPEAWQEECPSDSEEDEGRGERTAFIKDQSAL

Turning to CAYVVTSTWVAGNASASA [HC2149], the “furin cleavage Z-score” value was 0.323 (inactive) (7.5 min), -0.464 (inactive) (15 min) and -0.44 (inactive) (30 min).

As to CANGVCWTVYAGNASASA [HC698], the “furin cleavage Z-score” value runs as follows: (7.5 min) -1.07 (inactive); (15 min) 2.25; (30 min) -1.18 (inactive).

As to CANIIMFAPTAGNASASA [HC1576], the “furin cleavage Z-score” value by setting is: (7.5 min) -0.25 (inactive); (15 min) -0.574 (inactive); (30 min) -0.569 (inactive).

With CAARGGRAAIAGNASASA [HC1627], the “furin cleavage Z-score” value is 0.309 (inactive) (7.5 min), -1.06 (inactive) (15 min) and 0.234 (inactive) (30 min).

For CARVCRSDNTAGNASASA [FS-2194], the “furin cleavage Z-score” value is 2.3 (7.5 min), 1.13 (15 min) and 4.01 (active) (30 min).

Regarding CARVGRGVSIAGNASASA [FS-2195], the “furin cleavage Z-score” value (7.5 min) is -0.488 (inactive), the “furin cleavage Z-score” value (15 min) is -0.0472 (inactive) and the “furin cleavage Z-score” value (30 min) was 2.09.

Consider CARVGRSLPTAGNASASA [FS-2098], for which the “furin cleavage Z-score” value runs as follows: (7.5 min) 8.92 (active); (15 min) 10.2 (active); (30 min) 8.81 (active).

Take CAMALYDVVTAGNASASA [HC1457]: the “furin cleavage Z-score” value reads like this: (7.5 min) -0.109 (inactive); (15 min) -0.594 (inactive); (30 min) 1.06.

Regarding CARVPRDPSTAGNASASA [FS-2620], the “furin cleavage Z-score” value (7.5 min) was 0.232 (inactive), the “furin cleavage Z-score” value (15 min) is 0.063 (inactive) and the “furin cleavage Z-score” value (30 min) is 1.18.

Regarding CARVGRSVTDAGNASASA [FS-3117], the “furin cleavage Z-score” value by setting is: (7.5 min) 9.08 (active); (15 min) 9.86 (active); (30 min) 8.63 (active).

For CARKGRVVIDAGNASASA [FS-2263], the “furin cleavage Z-score” value was -1.41 (inactive) (7.5 min), -0.368 (inactive) (15 min) and 0.767 (inactive) (30 min).

Take CALVGLMALTAGNASASA [HC572]: the “furin cleavage Z-score” value (7.5 min) was -0.292 (inactive), the “furin cleavage Z-score” value (15 min) was -0.497 (inactive) and the “furin cleavage Z-score” value (30 min) is -0.985 (inactive).

CARVCCSMSYAGNASASA [HC1993]: the “furin cleavage Z-score” value was -1.56 (inactive) (7.5 min), 0.796 (inactive) (15 min) and 0.275 (inactive) (30 min).

On to CARVGRSSKQAGNASASA [FS-2838], for which the “furin cleavage Z-score” value by setting is: (7.5 min) 0.0354 (inactive); (15 min) 0.533 (inactive); (30 min) 2.07.

CARKGRSEDIAGNASASA [FS-2341]: the “furin cleavage Z-score” value is 0.928 (inactive) (7.5 min), 1.18 (15 min) and -0.197 (inactive) (30 min).

As to CARVGRQVVTAGNASASA [FS-2470], the “furin cleavage Z-score” value (7.5 min) amounted to 1.41, the “furin cleavage Z-score” value (15 min) was 4.05 (active) and the “furin cleavage Z-score” value (30 min) was found to be 2.16.

On to CAEVVTSTDVAGNASASA [HC2231], for which the “furin cleavage Z-score” value (7.5 min) is -0.548 (inactive), the “furin cleavage Z-score” value (15 min) is 0.743 (inactive) and the “furin cleavage Z-score” value (30 min) is -0.721 (inactive).

In the case of CAASSSASQLAGNASASA [HC1260], the “furin cleavage Z-score” value (7.5 min) amounted to 1.48, the “furin cleavage Z-score” value (15 min) is 0.251 (inactive) and the “furin cleavage Z-score” value (30 min) is 0.48 (inactive).

On to CAVVFCSMSYAGNASASA [HC2027], for which the “furin cleavage Z-score” value was 1.89 (7.5 min), 0.607 (inactive) (15 min) and -0.194 (inactive) (30 min).

CARVCRDLMDAGNASASA [FS-1800]: the “furin cleavage Z-score” value (7.5 min) was 4.33 (active), the “furin cleavage Z-score” value (15 min) is 7.74 (active) and the “furin cleavage Z-score” value (30 min) was 7.6 (active).

As for CARSLRDLMEAGNASASA [FS-2308], the “furin cleavage Z-score” value was 0.906 (inactive) (7.5 min), 1.52 (15 min) and 1.89 (30 min).

Take CARVSKDVEDAGNASASA [FS-1803]: the “furin cleavage Z-score” value runs as follows: (7.5 min) 0.222 (inactive); (15 min) -0.204 (inactive); (30 min) -0.557 (inactive).

Consider CAVVDCSMSYAGNASASA [HC2031], for which the “furin cleavage Z-score” value is -1.66 (inactive) (7.5 min), -0.65 (inactive) (15 min) and -0.452 (inactive) (30 min).

Turning to CAGLSTLPGNAGNASASA [HC1049], the “furin cleavage Z-score” value is 0.578 (inactive) (7.5 min), -0.00394 (inactive) (15 min) and 0.293 (inactive) (30 min).

As for CARQARHYHQAGNASASA [FS-2582], the “furin cleavage Z-score” value reads like this: (7.5 min) 0.232 (inactive); (15 min) 1.85; (30 min) 2.09.

Consider CARQRRCLPQAGNASASA [FS-2364], for which the “furin cleavage Z-score” value runs as follows: (7.5 min) -0.0379 (inactive); (15 min) 0.942 (inactive); (30 min) 2.63.

For CARQRRTVGQAGNASASA [FS-2367], the “furin cleavage Z-score” value is 6.93 (active) (7.5 min), 8.06 (active) (15 min) and 7.82 (active) (30 min).

For CARQARAVPQAGNASASA [FS-2224], the “furin cleavage Z-score” value is, setting by setting: (7.5 min) 3.01; (15 min) 5.06 (active); (30 min) 5.46 (active).

With CARQRRQVWKAGNASASA [FS-3043], the “furin cleavage Z-score” value is, setting by setting: (7.5 min) 2.63; (15 min) 5.18 (active); (30 min) 6.07 (active).

Consider CARQRKSVNAAGNASASA [FS-2363], for which the “furin cleavage Z-score” value is 1.57 (7.5 min), 3.81 (active) (15 min) and 4.35 (active) (30 min).

CARTMKSVNAAGNASASA [FS-2466]: the “furin cleavage Z-score” value is, setting by setting: (7.5 min) 1.07; (15 min) 2.56; (30 min) 0.0466 (inactive).

For the sequence CARQARFSSQAGNASASA [FS-1915], the “furin cleavage Z-score” value reads like this: (7.5 min) -1.25 (inactive); (15 min) -0.103 (inactive); (30 min) 0.0874 (inactive).

Regarding CARQRKESETAGNASASA [FS-2172], the “furin cleavage Z-score” value is, setting by setting: (7.5 min) -0.961 (inactive); (15 min) -0.283 (inactive); (30 min) -0.371 (inactive).

Take CAIAYFSMVGAGNASASA [HC340]: the “furin cleavage Z-score” value reads like this: (7.5 min) -0.888 (inactive); (15 min) -0.599 (inactive); (30 min) 0.982 (inactive).

For CAAELATRSFAGNASASA [HC1333], the “furin cleavage Z-score” value reads like this: (7.5 min) 2.09; (15 min) 0.0816 (inactive); (30 min) 1.22.

In the case of CAVVLTESTLAGNASASA [HC1327], the “furin cleavage Z-score” value was 0.79 (inactive) (7.5 min), 0.145 (inactive) (15 min) and 0.957 (inactive) (30 min).

As for CAFAQALPVWAGNASASA [HC1301], the “furin cleavage Z-score” value was -1.52 (inactive) (7.5 min), 0.477 (inactive) (15 min) and -2.4 (inactive) (30 min).

Consider CAWRLLAPITAGNASASA [HC672], for which the “furin cleavage Z-score” value is -1.21 (inactive) (7.5 min), -0.661 (inactive) (15 min) and -0.636 (inactive) (30 min).

With CARTKRTPGPAGNASASA [FS-2527], the “furin cleavage Z-score” value is, setting by setting: (7.5 min) 5.68 (active); (15 min) 6.29 (active); (30 min) 6.29 (active).

On to CARTITTGSPAGNASASA [HC802], for which the “furin cleavage Z-score” value by setting is: (7.5 min) -0.428 (inactive); (15 min) -0.048 (inactive); (30 min) 0.343 (inactive).

Turning to CARTKRAQSPAGNASASA [FS-2824], the “furin cleavage Z-score” value was 6.65 (active) (7.5 min), 6.74 (active) (15 min) and 5.31 (active) (30 min).

As for CARTKLKLTPAGNASASA [HC1636], the “furin cleavage Z-score” value by setting is: (7.5 min) -0.273 (inactive); (15 min) -0.712 (inactive); (30 min) 0.0379 (inactive).

Regarding CARSVRLGGPAGNASASA [FS-1795], the “furin cleavage Z-score” value was 0.0283 (inactive) (7.5 min), 0.734 (inactive) (15 min) and -1.33 (inactive) (30 min).

As for CARTKRQIPHAGNASASA [FS-1870], the “furin cleavage Z-score” value is 7.68 (active) (7.5 min), 12 (active) (15 min) and 8.92 (active) (30 min).

Regarding CARTKRTRRPAGNASASA [FS-2830], the “furin cleavage Z-score” value was 0.799 (inactive) (7.5 min), 1.15 (15 min) and 0.99 (inactive) (30 min).
